Consider eight compounds from PubChem BioAssay (NCI).

Assay in all cases: NCI-60 one-dose screen, 48 h (100 = growth as untreated, 0 = no growth, -100 = all killed)
The subject of one experiment is HCT-15 colon. The settings on record: 10 µM unless noted.
For the next experiment, the system named is HT29 colon. The settings on record: 10 µM unless noted.
The test system of the next experiment is SNB-75 CNS. Particulars: 10 µM unless noted.
In a further experiment the test system is SNB-19 CNS. The settings on record: 10 µM unless noted.
A further experiment concerns U251 CNS. Particulars: 10 µM unless noted.
A further experiment deals with PC-3 prostate. The settings on record: 10 µM unless noted.
The next experiment has as its system SK-MEL-5 melanoma. The settings on record: 10 µM unless noted.
The next experiment has as its system UACC-62 melanoma. The settings on record: 10 µM unless noted.
The test system of the next experiment is LOX IMVI melanoma. The settings on record: 10 µM unless noted.
The subject of a further experiment is SK-MEL-28 melanoma. Particulars: 10 µM unless noted.
In a further experiment the test system is SK-MEL-2 melanoma. The settings on record: 10 µM unless noted.
A further experiment deals with EKVX NSCLC. The settings on record: 10 µM.
The subject of another experiment is SN12C renal. Particulars: 10 µM unless noted.
The subject of another experiment is UO-31 renal. The settings on record: 10 µM unless noted.
The test system of a further experiment is TK-10 renal. Particulars: 10 µM unless noted.
A further experiment has as its system ACHN renal. Particulars: 10 µM unless noted.
In the next experiment the test system is CAKI-1 renal. The settings on record: 10 µM unless noted.
A further experiment relates to CCRF-CEM leukemia. Particulars: 10 µM.
The next experiment has as its system MOLT-4 leukemia. The settings on record: 10 µM unless noted.
The test system of another experiment is A498 renal. The settings on record: 10 µM unless noted.

This is part of a sample that, as a whole, favours compounds with a hit. Of some 83,000 tested, about 20% had one in any assay.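 In brief: 96-well plates, 48 h treatment, single concentration, percent growth endpoint.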 Values without a mark were called inactive. The source made the active and inactive calls. Rule for the calls: active = growth percent below 10; inactive = the rest.

Take `COc1ccc(/C(=C(\c2ccccc2)[N+](=O)[O-])c2ccc(OCCN3CCCC3)cc2)cc1`: the growth was 6.54% (active) with HCT-15 colon; 9.77% (active) with HT29 colon; 76% in the experiment with SNB-75 CNS; 87.8% with SNB-19 CNS; 74.1% in the experiment with U251 CNS; 69.4% in the experiment on PC-3 prostate. For the same compound, the growth is -78.2% (active) in the experiment on SK-MEL-5 melanoma; 38.4% in the experiment on UACC-62 melanoma; -20.1% (active) in the experiment on LOX IMVI melanoma; -10.3% (active) with SK-MEL-28 melanoma; 79.4% in the experiment on SK-MEL-2 melanoma; 96.9% in the experiment with EKVX NSCLC. In addition, the growth in the experiment on SN12C renal was 83.4%; with UO-31 renal, 28.1%; in the experiment on TK-10 renal it was 80.4%; with ACHN renal, 75.4%; in the experiment with CAKI-1 renal, 76.9%; with CCRF-CEM leukemia it was 67.6%. The growth in the experiment on MOLT-4 leukemia is 71.9%.
With `O=C(O)c1occ(Cl)c1Cl`, the growth is 105% in the experiment on HCT-15 colon; 122% with HT29 colon; 99.2% in the experiment with SNB-75 CNS; 109% with SNB-19 CNS; 104% with U251 CNS; 109% in the experiment with PC-3 prostate. The growth in the experiment on SK-MEL-5 melanoma is 113%; in the experiment with UACC-62 melanoma, 112%; with LOX IMVI melanoma it was 99.7%; with SK-MEL-28 melanoma, 116%; in the experiment on SK-MEL-2 melanoma, 120%; with EKVX NSCLC, 100%. The growth was 109% in the experiment on SN12C renal; 97% in the experiment with UO-31 renal; 111% with TK-10 renal; 109% with ACHN renal; 90.4% in the experiment on A498 renal; 105% in the experiment on CCRF-CEM leukemia. In the experiment on MOLT-4 leukemia, the growth is 111%.
For the compound `COC(=O)c1ccc2[nH]c(O)c(C(=Nc3ccc(N(C)C(=O)CN4CCN(C)CC4)cc3)c3ccc4c(c3)OCO4)c2c1`, the growth with HCT-15 colon was 8.49% (active); in the experiment on HT29 colon it was 4.28% (active); in the experiment with SNB-75 CNS it was -1.84% (active); in the experiment with SNB-19 CNS it was 14%; in the experiment with U251 CNS, 13.4%; with PC-3 prostate it was 19.3%. The growth was 10.1% in the experiment on SK-MEL-5 melanoma; 31.8% in the experiment on UACC-62 melanoma; 6.8% (active) in the experiment on LOX IMVI melanoma; 20.8% with SK-MEL-28 melanoma; -36.7% (active) in the experiment with SK-MEL-2 melanoma; 37.3% in the experiment with EKVX NSCLC. Moreover, the growth is 10.9% in the experiment with SN12C renal; 14.7% with UO-31 renal; -9.95% (active) with TK-10 renal; 8.02% (active) in the experiment on ACHN renal; 4.52% (active) in the experiment with CAKI-1 renal; -19.1% (active) in the experiment with A498 renal. Besides, the growth with CCRF-CEM leukemia was 4.01% (active); with MOLT-4 leukemia, 0.682% (active).
With `C=C(NC(=O)[C@H](C(C)C)N(C)c1cccc2[nH]ccc12)C(=O)OC`, the growth in the experiment on HCT-15 colon was 95.7%; in the experiment on HT29 colon it was 99.1%; in the experiment with SNB-75 CNS, 105%; with SNB-19 CNS, 103%; in the experiment with U251 CNS, 99.6%; in the experiment on PC-3 prostate, 101%. For the same compound, the growth in the experiment with SK-MEL-5 melanoma was 99.4%; in the experiment with UACC-62 melanoma it was 90.5%; in the experiment with LOX IMVI melanoma it was 94.3%; in the experiment on SK-MEL-28 melanoma it was 104%; in the experiment with SK-MEL-2 melanoma it was 104%; with EKVX NSCLC it was 93.8%. The growth in the experiment on SN12C renal is 101%; in the experiment on UO-31 renal, 80.1%; with TK-10 renal, 94.2%; in the experiment with ACHN renal, 101%; with CAKI-1 renal it was 92.6%; with A498 renal it was 94.4%. Further, the growth with CCRF-CEM leukemia was 87.1%; with MOLT-4 leukemia, 107%.
Regarding `CC[C@H](Nc1ncnc2nc[nH]c12)c1nc2cccc(NCc3ccc(C(=O)NO)nc3)c2c(=O)n1-c1ccccc1`, the growth in the experiment with HCT-15 colon was 97.1%; in the experiment on HT29 colon, 66.6%; in the experiment with SNB-75 CNS, 5.43% (active); with SNB-19 CNS it was 26%; in the experiment with U251 CNS, 23.6%; with PC-3 prostate, 23%. For the same compound, the growth in the experiment with SK-MEL-5 melanoma was 80.2%; in the experiment on UACC-62 melanoma, 20.5%; with LOX IMVI melanoma it was 23.1%; in the experiment on SK-MEL-28 melanoma it was 57.6%; in the experiment on SK-MEL-2 melanoma it was 55.6%; with EKVX NSCLC it was 77.1%. Moreover, the growth in the experiment with SN12C renal was 38.9%; with UO-31 renal, 87.1%; in the experiment on TK-10 renal, 58.9%; with ACHN renal, 97%; in the experiment on A498 renal, 54.2%; in the experiment with CCRF-CEM leukemia, 19.6%. In addition, the growth in the experiment on MOLT-4 leukemia is 15%.
As to `CCCCCCCCCc1cc[n+](CC(=O)c2ccc([N+](=O)[O-])cc2)cc1`, the growth was -18.2% (active) with HCT-15 colon; -52.1% (active) in the experiment on HT29 colon; 23.9% with SNB-75 CNS; 13.8% with SNB-19 CNS; 8.48% (active) in the experiment on U251 CNS; -0.775% (active) with PC-3 prostate. For the same compound, the growth was -77.8% (active) with SK-MEL-5 melanoma; -6.32% (active) in the experiment with UACC-62 melanoma; -77.2% (active) in the experiment with LOX IMVI melanoma; 12.3% with SK-MEL-28 melanoma; -73.9% (active) with SK-MEL-2 melanoma; 11.1% in the experiment with EKVX NSCLC. The growth in the experiment with SN12C renal is -2.2% (active); in the experiment with UO-31 renal it was 35%; with TK-10 renal, 48.4%; in the experiment on ACHN renal it was 48.1%; in the experiment on CAKI-1 renal, 74.9%; in the experiment with MOLT-4 leukemia, 1.62% (active).
Take `CC(C)(C)c1ccc([I+]c2ccc(C(C)(C)C)cc2)cc1`: the growth was 69.4% with HCT-15 colon; 11% with HT29 colon; 18.7% with SNB-75 CNS; 13.8% with SNB-19 CNS; 3.28% (active) with U251 CNS; 0.197% (active) with PC-3 prostate. Further, the growth in the experiment on SK-MEL-5 melanoma was -94.7% (active); in the experiment on UACC-62 melanoma it was -42.2% (active); in the experiment on LOX IMVI melanoma, -88% (active); in the experiment on SK-MEL-28 melanoma, 6.31% (active); in the experiment with SK-MEL-2 melanoma, -2.7% (active); in the experiment with EKVX NSCLC it was 15.6%. The growth was 3.97% (active) in the experiment on SN12C renal; 62.8% in the experiment with UO-31 renal; 23.5% in the experiment on TK-10 renal; 47.3% in the experiment with ACHN renal; -2.59% (active) with A498 renal; 9.22% (active) with CCRF-CEM leukemia. The growth with MOLT-4 leukemia is 12.1%.
As to `O=C1/C(=C\c2cn(-c3nc(N4CCOCC4)nc(N4CCOCC4)n3)c3ccccc23)c2ccccc2N1c1c(Cl)cccc1Cl`, the growth with HCT-15 colon was 64.5%; in the experiment with HT29 colon it was 73.9%; in the experiment with SNB-75 CNS, 0.936% (active); in the experiment with SNB-19 CNS, 69.6%; in the experiment on U251 CNS it was 53.5%; in the experiment on PC-3 prostate, 24.3%. The growth in the experiment with SK-MEL-5 melanoma was 83%; in the experiment with UACC-62 melanoma it was 46.6%; in the experiment with LOX IMVI melanoma it was 69.8%; in the experiment with SK-MEL-28 melanoma it was 77.2%; in the experiment with SK-MEL-2 melanoma, 74%; with EKVX NSCLC, 61%. In addition, the growth in the experiment with SN12C renal is 64.8%; with UO-31 renal, 24.6%; with TK-10 renal, 60%; in the experiment on ACHN renal it was 72.7%; in the experiment with A498 renal, -43.7% (active); in the experiment on CCRF-CEM leukemia, 64.5%. Further, the growth with MOLT-4 leukemia is 60.5%.
